GPR151 activ: human GPR151 activation | 1% of 650,000 active | Q8TDV0 | PathHunter beta-arrestin GPR151 cells, luminescence | activation, % at 11.2 µM; in the data active = activation above about 4.9%;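 note: 0% = median of compound wells and 100% = cells with positive control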
FBW7 act: activators of human E3 ligase FBW7; normalized activity (activation), % at 26.1 µM; AID 1259310; Q969H0; 0.13% of 650,000 active; AlphaScreen FBW7–phospho-cyclin E peptide binding, activator screen; in the data active = normalized activity above about 1.9%;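 note: purified mutant Fbw7 with reduced substrate affinity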
MITF primary: blocks human microphthalmia-associated transcription factor | O75030 | AlphaScreen MITF homodimerization, bead proximity signal | inhibition, % at 2.6 µM | 0.91% of 650,000 active; in the data active = inhibition above about 50%;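 note: 0% = vehicle wells with protein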
Target sequence (O75030 whole entry, looked up): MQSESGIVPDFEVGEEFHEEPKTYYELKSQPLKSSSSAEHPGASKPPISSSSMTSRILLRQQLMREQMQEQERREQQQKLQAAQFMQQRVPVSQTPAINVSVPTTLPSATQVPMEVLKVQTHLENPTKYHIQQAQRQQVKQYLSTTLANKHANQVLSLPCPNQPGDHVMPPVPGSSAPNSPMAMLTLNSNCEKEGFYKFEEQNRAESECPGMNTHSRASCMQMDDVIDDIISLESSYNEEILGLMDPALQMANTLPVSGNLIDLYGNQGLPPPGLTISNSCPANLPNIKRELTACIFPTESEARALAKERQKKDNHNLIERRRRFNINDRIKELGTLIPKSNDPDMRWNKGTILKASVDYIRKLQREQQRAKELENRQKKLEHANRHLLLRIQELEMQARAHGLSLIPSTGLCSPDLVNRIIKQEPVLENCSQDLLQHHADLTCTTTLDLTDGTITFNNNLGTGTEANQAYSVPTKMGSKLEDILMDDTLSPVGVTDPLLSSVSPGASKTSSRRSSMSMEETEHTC
TEAD-YAP block: TEAD-YAP interaction inhibition; HEK-TIYL cells, TEAD-Gal4/YAP UAS-luciferase luminescence; inhibition, % at 9.12 µM; 1.4% of 640,000 active; AID 1259422; in the data active = inhibition above about 32%;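 note: 0% = median of test compound wells and 100% = reference inhibitor wells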
MITF confirm: human MITF inhibition, confirmation; inhibition, % at 2.6 µM; AlphaScreen MITF homodimerization, biotin/His-MITF beads; 16% of 4,700 active; shares compounds with MITF primary;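 active = inhibition above a cutoff derived from the DMSO control wells, cut at about 28% in these data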;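 note: 0% = MITF dimer wells with DMSO only; inhibitors lower the bead chemiluminescence by keeping MITF from dimerizing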
AlphaScreen DR: optically interferes with AlphaScreen signal in dose response | shares compounds with MITF primary | AlphaScreen optical interference counterscreen, cell-free | IC50, µM | 6% of 480 active | AID 1259373; call rule not given here
AlphaScreen intf2: AlphaScreen optical interference, counter-screen. shares compounds with MITF primary. LysRS AlphaScreen counterscreen, signal interference, triplicate. inhibition, % at 2.6 µM. 7.6% of 4,700 active;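 active = inhibition above a cutoff derived from the DMSO control wells, cut at about 30% in these data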
* = called active by the depositor; / = no result given. Sampled rows, rich in hits. Any-hit rate of the full collection: about 3.5%.

SMILES	GPR151 activ	FBW7 act	MITF primary	TEAD-YAP block	MITF confirm	AlphaScreen intf2	others
CCC(CC)CN1CCc2nnc(C(C)NC(=O)C3CC3)n2CC1 (stereo unspecified)	1	0	10	4	/	/
NC(=O)c1c(N2C(=O)c3ccccc3C2=O)sc2c1CCCC2	-3	0	7	4	/	/
O=C(/C=C/c1ccc(Cl)cc1)N1CCN(Cc2ccc3c(c2)OCO3)CC1	1	0	13	-1	/	/
COc1ccc2c(c1)C(C)CC(C)(C)N2C(=O)CNCc1ccco1 (stereo unspecified)	0	0	57*	-5	12	10
O=c1ccc(-c2ccc3cnc(Nc4ccc(-n5cnc(N6CCOCC6)n5)cc4)nc3c2)c[nH]1	-1	1	60*	-13	5	-2
O=C(COC(=O)c1cc(=O)c2ccccc2o1)NCc1ccccc1	-1	0	3	0	/	/
COc1cc(Nc2nc(-c3ccc(N4CCOCC4)nc3)ncc2C)cc(OC)c1OC	-1	0	5	30	/	/
CCn1nc(C(=O)Nc2nnc(-c3ccccc3Cl)o2)cc1C	1	-1	3	3	/	/
C=CCc1ccc(OCCCCN2CCNCC2)c(OC)c1	2	0	67*	-11	6	1
Cc1ccc2nc(N3CCC(NCCc4ccccc4F)CC3)nc(C)c2c1	1	0	73*	12	-12	-7
Cc1ccc(C)c(S(=O)(=O)/N=C2/C=C(SCC(=O)O)C(=O)c3ccccc32)c1	0	0	12	-5	/	/
O=C(CNCc1ccc2c(c1)OCO2)Nc1ccc(N2CCCC2)cc1	0	0	62*	-1	21	23
CCCCC[C@@](C)(O)/C=C/[C@H]1[C@H](O)CC(=O)[C@@H]1C/C=C\CCCC(=O)O	0	/	11	/	/	/
CCOc1cc(CN2CCN(Cc3ccc4c(c3)OCO4)CC2)ccc1O	0	0	75*	-8	14	13
O=C(Nc1ccc(F)cc1)c1cccc(Cl)c1	-2	0	-5	-25	/	/
COc1ccccc1OCCn1c(-c2ccc(Cl)cc2)nc2ccccc2c1=O	0	0	4	-6	/	/
O=C(Cc1ccccc1)Nn1c(SCC(=O)c2ccc(Br)cc2)nc2ccccc2c1=O	1	0	8	2	/	/
COCCNC(=O)/C(C#N)=C/c1ccc(-c2cc(Cl)ccc2Cl)o1	-1	0	-6	-2	/	/
CC(C)c1ccc2nc(SCC(=O)NCC3CCCO3)c(C#N)cc2c1 (stereo unspecified)	0	0	66*	9	11	19
COC(=O)Cn1cc(/C=C(/C#N)C(=O)Nc2ccccc2)c2ccccc21	0	0	2	2	/	/
COc1ccc(OC)c(S(=O)(=O)N(C)CC(=O)Nc2ccccc2F)c1	-1	0	51*	-1	20	8
Cc1ccc(S(=O)(=O)N2CC(O)CC2C(=O)O)cc1C (stereo unspecified)	2	0	3	2	/	/
CC(C)Nc1nc(-c2ccc(Cl)cc2)c(S(C)(=O)=O)cc1C#N	2	0	58*	-13	14	16
CC1CCCC(N2CCN(Cc3cccc(F)c3)CC2)C1 (stereo unspecified)	-1	0	69*	-1	-3	-7
Cc1nc(NCCCN(C)C)c2c3c(sc2n1)CCCC3	-1	0	51*	-8	14	13
SMILES	GPR151 activ	FBW7 act	MITF primary	TEAD-YAP block	MITF confirm	AlphaScreen intf2	others
COc1cc(NC(=O)C2COc3ccccc3C2)ccc1-c1cn[nH]c1 (stereo unspecified)	2	0	-1	2	/	/
OC(CNCc1ccccn1)c1ccccc1 (stereo unspecified)	0	-1	54*	-9	7	43*
C[C@@H](O)[C@@H]1NC(=O)[C@H]2CN(C(=O)c3ccc4ccccc4c3)CCN2C1=O	3	0	10	6	/	/
O=[N+]([O-])c1ccc(S(=O)(=O)N2CCN(Cc3cccc(Br)c3)CC2)cc1	1	0	77*	-7	9	13
Cc1cccc(C)c1OCCCCn1ccnc1	0	0	70*	6	-5	-4
COCCCNCCOc1ccc(C(C)C)c(C)c1	0	0	60*	-11	-1	6
O=C1COc2ccccc2O1	2	0	6	6	/	/
Clc1ccc(CN2CCN(C3CCCCCC3)CC2)cc1	0	1	74*	-3	-5	3
O=C1C(NC2CCCCC2)=C(N2CCCCC2)C(=O)c2ccccc21	-1	1	16	1	/	/
CS(=O)(=O)N1CCN(Cc2ccccc2C(F)(F)F)CC1	-1	0	71*	0	-1	5
C/C(=N\NC(=O)c1ccccc1I)c1ccco1	1	0	5	-1	/	/
O=[N+]([O-])c1ccccc1CN1CCN(CC2CC=CCC2)CC1 (stereo unspecified)	0	0	66*	-13	-5	3
O=C(c1cccnc1)N1C2C=CC(C2)C1(C(F)(F)F)C(F)(F)F (stereo unspecified)	-2	0	33	5	/	/
COc1cc(CN2CCN(Cc3ccc(Cl)cc3)CC2)cc(OC)c1OC	1	0	78*	-1	13	17
COc1ccc(/C=C(/NC(=O)/C=C/c2ccccc2)C(N)=O)cc1	3	0	2	-1	/	/
O=C(NNC(=S)NCc1ccco1)c1ccccn1	-2	-2	117*	10	46*	67*
O=S(=O)(Nc1ccc(-c2ccc(N3CCCC3)nn2)cc1)c1cccc(Cl)c1	-1	0	12	-18	/	/
CCC(=O)N1CCCc2ccc(NC(=O)CCc3ccc(OC)cc3)cc21	0	0	-3	4	/	/
COC(=O)c1cc(-c2c[nH]c3ccccc23)no1	0	1	11	-19	/	/
CC[C@H](C)[C@@H]1NC(=O)[C@H]2CN(C(=O)NCc3ccccc3)CCN2C1=O	-1	0	74*	9	66*	-7	AlphaScreen DR=>6.5
CC(NC(=O)Cc1ccccc1Cl)c1ccc(F)cc1 (stereo unspecified)	-1	0	58*	-4	5	7
CCOC(CNC(=O)c1ccc2c(c1)ncn2-c1cc(C)ccc1OC)OCC	0	0	5	3	/	/
NNC(=O)c1ccc(CS(=O)(=O)c2ccccc2)o1	0	0	-4	-19	/	/
CCOC(=O)C(Cl)NNc1ccccc1[N+](=O)[O-] (stereo unspecified)	-1	0	72*	-9	20	-1
O=C(/C=C/c1ccco1)Nc1c[nH]c(=O)[nH]c1=O	-1	1	52*	-23	32*	16	AlphaScreen DR=>6.5
Cc1cc(C)c2c(c1)/C(=N/Nc1ccc(S(N)(=O)=O)cc1[N+](=O)[O-])CCC2	1	0	-2	0	/	/
O=c1[nH]c(/C=C/c2ccco2)nc(O)c1[N+](=O)[O-]	0	-1	83*	2	67*	-7	AlphaScreen DR=>6.5
